According to ChEMBL document CHEMBL1157539, “Thousands of chemical starting points for antimalarial lead identification” (Nature, 2010):

These compounds were tested on Plasmodium falciparum (assay: GSK_TCMDC: Inhibition of Plasmodium falciparum 3D7 in whole red blood cells, using parasite LDH activity as an index of growth. Test compounds present at 2uM).
Type: functional
`Cn1nc(-c2cccc(CN[C@@H]3CCc4ccc(O)cc43)c2)c2cnc(NCCCN3CCCC3)nc21` gave an Inhibition of 100%.
In the case of `CCN1CCN(C(=O)NC(C(=O)N2CCCC(COc3ccc(Cc4ccccc4)cc3)C2)c2cccs2)C(=O)C1=O` (stereo not drawn), the Inhibition is reported as 95%.
Compound `COc1ccc(C=Cc2cc(=N)c3ccccc3[nH]2)cc1Br` has an Inhibition of 100%.
`COc1cccc(CN(C(=O)Nc2ccccc2F)[C@H]2C[C@H]3C(=O)Nc4cc(F)ccc4C(=O)N3C2)c1` showed an Inhibition of 93%.
In the case of `N#Cc1cncc(-c2nc3c(N4CCCC(N)C4)cccc3n2CCNCc2ccccc2)c1.O=C(O)C(F)(F)F` (stereo not drawn), the Inhibition is reported as 100%.
Compound `CCCCCCNc1cc(C)nc(NC(=N)Nc2cccc(C(F)(F)F)c2)n1` has an Inhibition of 100%.
`Cl.O=C(NC1CCN(CC2(c3ccc(Cl)cc3)CCCCC2)CC1)c1cc[nH]n1` showed an Inhibition of 98%.
`CC(C)c1ccc(OCC(O)CN(CCN2CCOCC2)C(=O)Nc2ccc(Br)cc2)cc1.O=C(O)C(F)(F)F` (stereo not drawn) showed an Inhibition of 98%.
In the case of `CN(CCN(C)C(=O)NCc1ccccc1)C(=O)NCc1ccccc1`, the Inhibition is reported as 100%.
Compound `CN1c2ccc([N+](=O)[O-])cc2C(C)(C)C12C=Cc1cc(Br)cc([N+](=O)[O-])c1O2` (stereo not drawn) has an Inhibition of 100%.
Compound `Nc1ccc2[nH]cc(C3CCN(CC4CCC(NC(=O)/C=C/c5ccccc5Cl)CC4)CC3)c2n1` (stereo not drawn) has an Inhibition of 100%.
Compound `COc1ccc(-c2ccc(NC(=O)c3ccc(Cl)cc3)cc2)cc1CN1CCNCC1.O=C(O)C(F)(F)F` has an Inhibition of 99%.
In the case of `N#Cc1cccc(C(=O)Nc2cccc(-c3ccc(CN4CCCC4)cc3)c2)c1.O=C(O)C(F)(F)F`, the Inhibition is reported as 98%.
